# Assay results from PubChem BioAssay (NCI).
# Compounds without any hit were thinned out: in the full panel of roughly 83,000, 20% have a hit.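 Results are percent growth after 48 hours of single-concentration exposure. 100 means growth as in untreated cells, lower positive values show inhibition; negative values down to -100 show cell death.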 Values without a mark were called inactive. The source made the active and inactive calls. The calls were made as follows: active = growth percent below 10; inactive = the rest.
# Columns and labels:
# Test in all cases: NCI-60 one-dose screen, 48 h (100 = growth as untreated, 0 = no growth, -100 = all killed)
# Details in all cases: 10 µM
# NCI-H23 lung = tested on: NCI-H23 lung
# NCI-H226 lung = tested on: NCI-H226 lung
# HOP-62 NSCLC = tested on: HOP-62 NSCLC
# NCI-H460 lung = tested on: NCI-H460 lung
# NCI-H522 lung = tested on: NCI-H522 lung
# A549/ATCC NSCLC = tested on: A549/ATCC NSCLC
# 786-0 renal = tested on: 786-0 renal
# COLO 205 colon = tested on: COLO 205 colon
# DU-145 prostate = tested on: DU-145 prostate
# K-562 leukemia = tested on: K-562 leukemia
# MALME-3M melanoma = tested on: MALME-3M melanoma
# MDA-MB-231 breast = tested on: MDA-MB-231 breast
# SF-268 CNS = tested on: SF-268 CNS
# SF-295 CNS = tested on: SF-295 CNS
# SF-539 CNS = tested on: SF-539 CNS
# UACC-257 melanoma = tested on: UACC-257 melanoma
# M14 melanoma = tested on: M14 melanoma
# HCT-15 colon = tested on: HCT-15 colon
# RXF 393 renal = tested on: RXF 393 renal
SMILES,growth (NCI-H23 lung),growth (NCI-H226 lung),growth (HOP-62 NSCLC),growth (NCI-H460 lung),growth (NCI-H522 lung),growth (A549/ATCC NSCLC),growth (786-0 renal),growth (COLO 205 colon),growth (DU-145 prostate),growth (K-562 leukemia),growth (MALME-3M melanoma),growth (MDA-MB-231 breast),growth (SF-268 CNS),growth (SF-295 CNS),growth (SF-539 CNS),growth (UACC-257 melanoma),growth (M14 melanoma),growth (HCT-15 colon),growth (RXF 393 renal)
COc1cc(Cc2cc(-c3ccc(Cl)cc3)n[nH]c2=O)ccc1O,83.5%,224%,104%,74.2%,105%,58.6%,103%,111%,128%,78.5%,108%,100%,93.2%,124%,98.4%,128%,108%,104%,
COc1ccc(N2C(=O)C3c4[nH]c5ccc(OCc6ccccc6)cc5c4C4CCC(C(C)C)CC4C3C2=O)cc1 (stereo not drawn),104%,104%,113%,103%,34.6%,99.4%,97.6%,102%,113%,117%,107%,101%,96.7%,114%,118%,96.1%,124%,16.3%,102%
Cc1ccc(NC(=O)NC2CCCCC2)cc1,108%,95.5%,96.1%,102%,82.8%,91.5%,98.6%,105%,114%,98%,108%,115%,108%,105%,102%,80.6%,107%,96.3%,102%
O=C1OCC2=C1C(c1cccc(Cl)c1)c1cc3c(cc1N2CCO)OCO3 (stereo not drawn),31.7%,23.4%,31.4%,7.53% (active),-19.7% (active),27.6%,35.7%,-6.41% (active),11%,15.4%,,31.7%,46.5%,-4.59% (active),-9.08% (active),61%,11%,,6.21% (active)
CSc1nc(=O)n(Cc2ccc(F)cc2)c(=O)n1Cc1ccc(C)cc1,101%,101%,101%,105%,110%,88.5%,100%,94.6%,107%,91.1%,97.6%,103%,96.6%,79.8%,108%,106%,99.7%,102%,113%
C/C(N)=C(\C#N)C(=O)c1ccccc1,104%,98%,105%,103%,96.6%,97.6%,106%,105%,110%,109%,90.5%,121%,110%,94.1%,103%,88%,110%,98.2%,97.5%
COc1ccc2c(c1)C(=O)c1c-2c(OCCN(C)C)nc2ccccc12,41.5%,45.5%,30.8%,2.29% (active),21.2%,14%,33.7%,23.4%,27%,10.2%,,67.8%,26.6%,18%,45.9%,36.2%,30%,20.5%,49%
COc1ccc(Cl)cc1-n1nnc(-c2nc3ccccc3[nH]2)c1N,92.8%,60%,37.3%,27.7%,68.6%,61.8%,58.1%,98.1%,93.4%,94.5%,63.8%,86.1%,62.6%,58.7%,91.6%,95.4%,89.3%,94.1%,74.2%
